Rows were chosen to be rich in hits. Some 2% of all compounds tested hit in one or more screens of this group.
Abeta rescue: restores growth of yeast expressing A-beta42 peptide. actives 0.063% (n = 410,000). Potency, µM (series often up to 46.1 µM), most hits filed as activators. yeast expressing A-beta42, growth rescue, OD600, 48 h; response scale: 0% DMSO, 100% iron-clioquinol control; note: nearly all actives have a fitted effect of over 55% in size
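Yeast growth medium received pinned compounds, then yeast cells expressing toxic A-beta were added; plates incubated at 30 C for 48 hr. Growth read as absorbance at 600 nm, normalized to DMSO and equimolar FeCl3 plus clioquinol controls.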
MBNL1-CUG inh: blocks human MBNL1 binding to CUG repeat RNA. Potency, µM (top dose mostly 57.5 µM), for the others: at the top dose activity change, negative = inhibition, hits mostly inhibitors. Q9NR56. AID 2675. TR-FRET MBNL1-His/biotin-(CUG)12 binding, 665/545 ratio. actives 0.036% (n = 280,000); active = well fitted inhibition curve with a large enough effect in the signal ratio, with a control signal flat, not every such curve was filed as active; inconclusive = small, poorly fitted or top-dose-only effect, or effect the other way, or a change in a side signal; inactive = no such curve, though single readings can be large or run the other way; the % refers to the signal ratio; note: % is set by controls: 0 for no effect and ±100 for the full control effect
Target sequence (Q9NR56 whole entry, looked up): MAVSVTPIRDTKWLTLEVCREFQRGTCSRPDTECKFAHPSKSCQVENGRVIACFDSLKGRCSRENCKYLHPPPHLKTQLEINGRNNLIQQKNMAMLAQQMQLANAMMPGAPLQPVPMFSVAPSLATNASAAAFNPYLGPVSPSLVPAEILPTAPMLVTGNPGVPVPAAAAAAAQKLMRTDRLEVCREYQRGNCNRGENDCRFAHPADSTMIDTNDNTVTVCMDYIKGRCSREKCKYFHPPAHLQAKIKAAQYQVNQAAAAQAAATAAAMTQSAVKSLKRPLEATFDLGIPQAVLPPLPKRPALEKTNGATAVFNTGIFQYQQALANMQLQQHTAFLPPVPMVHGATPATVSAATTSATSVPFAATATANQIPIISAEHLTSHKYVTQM
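Compounds (final 92 nM to 58 uM) are added to His-tagged MBNL1 and biotin-(CUG)12, then terbium anti-His antibody and streptavidin-XL665 (5 nM final). After 60 min at room temperature, the 665/545 nm ratio is read.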
FUS yeast rescue: FUS proteinopathy suppression in yeast | S. cerevisiae FUS-expressing, growth rescue, OD600, 24 h | Potency, µM (doses to about 76.6 µM), actives largely listed as activators | actives 0.24% (n = 390,000);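 note: plate controls were DMSO vehicle for no effect and reference control for full effect; nearly all actives have a fitted effect of over 55% in size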
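Quantitative HTS measuring growth restoration of FUS-toxic yeast. Galactose-induced cells (OD 0.005) were exposed 24hr at 30C to compounds at several concentrations, then absorbance at 600 nm was recorded.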
aSyn rescue: inhibitors of alpha-synuclein toxicity in yeast | Yeast expressing alpha-synuclein, growth rescue, BacTiter-Glo, 24 h | Potency, µM (series often up to 46.1 µM), for the others: top-dose growth rescue (activation), most hits filed as activators | actives 0.14% (n = 370,000) | AID 652106; note: % of control where 0% means no effect; nearly all actives have a fitted effect of over 65% in size
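Screening used galactose-induced yeast with toxic alpha-synuclein levels, exposed to compound for 24 hr at 30 deg C. Cell growth, read with BacTiter-Glo luminescence, gave the measured signal.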
GRP78 ERSR act: induces the endoplasmic reticulum stress response in human glioma cells. U87-MG GRP78 promoter luciferase reporter, 16 h. Potency, µM, inactives show at the top dose activation, usual class: activators. actives 0.02% (n = 420,000). AID 602332; note: series mostly up to about 76 µM; % of control where 0% means no effect; nearly all actives have a fitted effect of over 35% in size
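ERSR induction read as luciferase luminescence (Bright-Glo, 10 min at room temperature) in stably transfected human U87-MG glioma cells exposed to compounds for 16 h, using GRP78 as sensor.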
TDP-43 yeast inh: TDP-43 toxicity inhibition in yeast; TDP-43 expressing yeast growth rescue, BacTiter-Glo, 24 h; AID 652104; Potency, µM (highest dose often 46.1 µM), inactives show at the top dose growth rescue (activation), most hits filed as activators; actives 1.8% (n = 410,000); note: % of control where 0% means no effect; nearly all actives have a fitted effect of over 50% in size
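Yeast expressing TDP-43 (pregrown in raffinose, seeded at OD600=0.02 in galactose medium) exposed to compounds 24 hr at 30 deg C. Growth read by BacTiter-Glo luminescence; rescue of toxicity appears as increased signal.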
* marks the source's active call; other numbers are inactive results; i = inactive; ? = inconclusive; / = no result shown; [ ] = another dose, or the depositor's remark. Unless noted, calls come from the whole dose curve; as a rule, active = well fitted curve in the direction sought with a large enough effect; inconclusive = small, poorly fitted or top-dose-only effect, or another doubt; inactive = no such curve, though single readings can be large; an effect the other way counts as inactive or inconclusive. Potency is the fitted concentration of half-maximal effect.

SMILES	Abeta rescue	MBNL1-CUG inh	FUS yeast rescue	aSyn rescue	GRP78 ERSR act	TDP-43 yeast inh
COc1ccccc1NC(=O)c1cc(S(=O)(=O)N2CCCCCC2)ccc1F	i	-1%	i	1%	6%	11µM*
NCCCCC(NC(=O)C1CCCN1C(=O)C1CSSCC(N)C(=O)NC(Cc2ccccc2)C(=O)NC(Cc2ccccc2)C(=O)NC(CCC(N)=O)C(=O)NC(CC(N)=O)C(=O)N1)C(=O)NCC(N)=O (configuration not stated)	/	/	/	/	4%	/
CCc1ccc(NC(=O)c2cc(S(=O)(=O)NC3CCCC3)ccc2F)cc1	i	/	i	/	2%	20µM*
Cc1cccc(NC(=O)Cc2ccc(-c3ccccc3)cc2)n1	i	-2%	i	-7%	1%	11µM*
COc1ccc(-c2ccc3c(N)c(C(=O)NCc4ccc(C)cc4)sc3n2)cc1	i	/	i	/	-2%	3%
CC(C)(C)c1cc(NCc2ccccn2)n2ncc(-c3ccc(Cl)cc3)c2n1	i	0%	i	12%	-1%	22µM*
CCOC(=O)c1cc(S(=O)(=O)N2CCN(c3cccc(C)c3C)CC2)[nH]n1	?	/	?	/	-1%	35µM*
Cc1nc2ccccc2n1Cc1ccccc1	i	-1%	i	-2%	0%	6%
Cc1ccc(NC(=O)c2ccc(C)c(S(=O)(=O)N3CCCCCC3)c2)cc1	i	/	i	0%	0%	18µM*
N#Cc1nc(COc2cccc(Cl)c2)oc1N1CCCC1	i	13%	i	8%	-3%	14µM*
COc1ccc(S(=O)(=O)N2CCN(C(=O)c3ccco3)CC2)c(C)c1C	i	-6%	i	1%	-3%	22µM*
C=CS(=O)(=O)c1c2cc(OC)ccc2nc2ccc(OC)cc12	i	/	/	-42%	-12%	3.5µM*
Cc1oc(-c2ccccc2NC(=O)c2ccsc2)nc1CN(C)CC1CC=CCC1 (configuration not stated)	/	/	/	/	-6%	/
O=C(O)CC(CC(=O)O)c1ccc2c(c1)OCO2	/	/	/	0%	-5%	/
Cc1cc(Nc2ccc(Cl)cc2)n(-c2ccccc2)n1	i	13%	i	9%	-3%	10µM*
COC(=O)[C@]12CCCCC=C1N(CCc1ccc(OC)c(OC)c1)C(=O)[C@H](CC(=O)NCCCCc1ccccc1)C2	i	/	8.9µM*	3%	/	8%
CCc1nc2cc(C(=O)NC3CCOC(C)(C)C3)cc(NC(=O)c3ccccc3OC)c2n1C (configuration not stated)	/	/	/	/	5%	/
CCC(C)NC(=O)C1CCN(S(=O)(=O)c2ccc3[nH]c(=O)oc3c2)CC1 (configuration not stated)	/	/	i	/	/	/
O=C(O)c1ccccc1N1C(=O)c2cccc3cccc(c23)C1=O	i	?	i	2%	-3%	-10%
CCC(C)NC(=O)c1ccc2c(c1)N(Cc1cccc(Cl)c1)C(=O)c1ccccc1S2=O (configuration not stated)	i	/	?	/	-4%	2%
Nc1nc(Cl)cc(N2CCCC2)n1	i	-2%	i	3%	-5%	18%
COc1ccc(CNc2nc(S(=O)(=O)c3ccccc3)c(Cl)s2)cc1OC	i	-2%	i	1%	-2%	1%
CSc1ccc(C(=S)N2CCCCCC2)cc1	?	1%	i	-3%	1%	11µM*
Cc1cc(C)c(S(=O)(=O)NCc2ccc3c(c2)OCO3)cc1C	i	-4%	i	20%	-1%	?
CCNC(=O)C(=O)N/N=C/c1cc([N+](=O)[O-])ccc1O	i	29%	i	?	-2%	20µM*
SMILES	Abeta rescue	MBNL1-CUG inh	FUS yeast rescue	aSyn rescue	GRP78 ERSR act	TDP-43 yeast inh
CC[C@@H](CCC(=O)N(c1ccccc1)c1ccccc1)c1ccc(C)cc1	/	/	i	/	/	/
CC1CCN(C(=O)c2ccc(NC3=C(Cl)C(=O)N(Cc4ccccc4)C3=O)cc2)CC1	i	/	i	?	-10%	16%
Cc1ccc(S(=O)(=O)Nc2cccnc2Oc2ccc(Cl)cc2)cc1	i	-3%	i	16%	-8%	20µM*
CC(C)[C@H](N)C(=O)N[C@H](C(=O)N1CCC2CCN(S(=O)(=O)c3ccccc3)CC21)C(C)C (some centres not stated)	/	/	i	/	/	/
COc1ccccc1-c1cc(NC=O)c2ncc(-c3cccc(C(C)=O)c3)n2c1	i	/	i	4%	-3%	18µM*
S=C(Nc1cccc(Cl)c1)OCCN1CCCC12CCC(c1ccccc1)CC2 (configuration not stated)	/	/	i	/	/	/
COc1cccc(CN(C)C(=S)Nc2cccc(C)c2)c1	i	4%	i	-6%	-3%	11µM*
Cc1ccc(C)c(Nc2cc(C)nc(-c3ccccc3O)n2)c1	i	1%	i	-17%	-3%	14µM*
c1ccc(Oc2ncnc3ccccc23)cc1	i	/	i	0%	6%	2%
COc1ccccc1C(=O)NNC(=O)C(=O)Nc1cccc(Cl)c1C	i	4%	i	-52%	-5%	11µM*
COc1cccc(C2=C(C(C)=O)Sc3nnc(C4CCCCC4)n3N2C(C)=O)c1	i	/	i	/	0%	?
O=C1c2ccccc2C(=O)N1CCc1c(-c2[nH]c3ccccc3c2CCN2C(=O)c3ccccc3C2=O)[nH]c2ccccc12	i	/	i	0%	-1%	20%
CN(Cc1cccs1)c1ncnc2sccc12	i	-10%	i	11%	-1%	13µM*
CC1(C(=O)NS(=O)(=O)c2ccc(Cl)cc2)CCN1C(=O)C1(c2ccc(Cl)cc2)CCC1 (configuration not stated)	i	/	?	-28%	0%	20µM*
O=C(CN1CCCc2ccccc21)NCc1ccc(Cl)cc1	/	/	i	/	/	/
O=C(NC1CCCCN(Cc2ccc(Cl)cc2)C1=O)c1ccccc1-c1ccc(Cl)c(Cl)c1 (configuration not stated)	/	/	i	/	/	/
COc1ccc(Cc2c(-c3ccc(F)cc3)nc3c4ccccc4ccn23)c(C)c1	i	/	i	16%	-1%	?
C=CCNC(=O)Nc1ccc2c(c1)[C@]1(CC(=O)N(CC(C)C)C1c1ccccc1)C(=O)N2C (some centres not stated)	/	/	i	/	/	/
Cc1ccc(/C(=C\CN2CCCC2)c2cccc(/C=C/C(=O)O)n2)cc1	/	/	/	/	-3%	/
Cc1ccc(CSC2=Nc3ccccc3C3=NC(CCC(=O)NCCc4ccccc4)C(=O)N23)cc1 (configuration not stated)	i	/	i	/	-2%	32µM*
O=C(c1ccccc1Cl)c1c(O)c2ccccc2oc1=O	i	/	i	-14%	0%	-11%

From PubChem
